Screening results (PubChem BioAssay)
Shown are actives, neighbours in structure and some others; about 5.3% of the full set was active somewhere.
Tau FP inhib: qHTS for Inhibitors of Tau Fibril Formation, Fluorescence Polarization; 280,000 tested, 0.39% active; K18 P301L tau heparin fibrillization, Alexa594 FP, 6 h; Potency, µM (highest dose often 57.7 µM), usual class: inhibitors; Microtubule-associated protein tau (Homo sapiens), P10636; note: nearly all actives have a fitted effect of over 55% in size
Target sequence (P10636 561-689 P618L limits assumed): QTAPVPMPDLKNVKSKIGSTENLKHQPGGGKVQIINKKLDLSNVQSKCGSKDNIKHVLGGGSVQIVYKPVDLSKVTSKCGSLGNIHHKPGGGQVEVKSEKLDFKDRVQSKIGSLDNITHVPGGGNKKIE
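Human tau K18 […] P301L fragment, 15 uM unlabeled plus 0.24 uM Alexa 594-labeled tau (final), with compound and 20 uM heparin in 100 mM sodium acetate pH 7; 6 hr at 37 C, then Alexa 594 FP read.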
Sfp inh: qHTS Assay for Inhibitors of Bacillus subtilis Sfp phosphopantetheinyl transferase (PPTase). 4'-phosphopantetheinyl transferase ffp (Bacillus subtilis), Q9F4F7. Biochemical Sfp PPTase activity, qHTS. Potency, µM, usual class: inhibitors. 310,000 tested, 3.5% active. AID 1490, 2009;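 note: the enzyme is Sfp with the accession as filed and its product quenches rhodamine fluorescence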
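With Hepes-Na pH 7.6 buffer containing 10 mM MgCl2, Sfp (15 nM) modified BHQ-2-YbbR (12.5 uM) using rhodamine-CoA (5 uM). Two reads 30 minutes apart at 525/598 nm yielded each well's rate.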
Tau ThT inhib: qHTS for Inhibitors of Tau Fibril Formation, Thioflavin T Binding. Potency, µM (titrated, usually from 57.4 µM), usual class: inhibitors. 270,000 tested, 2.1% active. Microtubule-associated protein tau (Homo sapiens), P10636. recombinant tau K18 P301L, heparin-induced fibrillization, ThT fluorescence; note: nearly all actives have a fitted effect of over 55% in size
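Aggregation was driven by heparin (20 uM final) acting on recombinant tau […] bearing P301L in 100 mM sodium acetate pH 7; fibrils were detected with Thioflavin T.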
JMJD2E inh: qHTS Assay for Inhibitors of Human Jumonji Domain Containing 2E (JMJD2E); Lysine-specific demethylase 4E (Homo sapiens), B2RXH2; JMJD2E catalytic domain, FDH-coupled NADH fluorescence (FDH is formaldehyde dehydrogenase); Potency, µM (highest dose often 57.1 µM), usual class: inhibitors; 230,000 tested, 1.6% active; AID 2147, 2009; active = well fitted inhibition curve with a large enough effect, not every such curve was filed as active; inconclusive = small, poorly fitted or top-dose-only effect, or another doubt; inactive = no such curve, though single readings can be large or run the other way; note: nearly all actives have a fitted effect of over 50% in size
Target sequence (B2RXH2 1-337 limits assumed): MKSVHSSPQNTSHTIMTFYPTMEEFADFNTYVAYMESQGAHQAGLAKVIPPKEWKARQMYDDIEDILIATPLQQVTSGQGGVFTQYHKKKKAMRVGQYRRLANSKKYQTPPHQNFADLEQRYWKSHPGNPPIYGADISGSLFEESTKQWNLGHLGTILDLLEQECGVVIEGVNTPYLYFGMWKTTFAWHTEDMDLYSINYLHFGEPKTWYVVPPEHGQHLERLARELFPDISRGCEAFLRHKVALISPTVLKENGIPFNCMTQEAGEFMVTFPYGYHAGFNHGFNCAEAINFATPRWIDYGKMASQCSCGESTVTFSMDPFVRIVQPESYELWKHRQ
FBPA coupling cs: qHTS Assay for Inhibitors of Fructose-1,6-bisphosphate Aldolase from Giardia Lamblia: Coupling assay counterscreen. coupling enzyme system counterscreen, AmpLite Red fluorescence. activity change, negative = inhibition, % at 58.2 µM, hits read low. 290,000 tested, 0.67% active; in the data active = activity change below about -30%
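Activity here indicates interference with the coupling reaction, not aldolase inhibition. Compounds at 57.5 uM final met coupling enzymes for 10 min at RT; substrate and AmpLite Red detection followed, with a 525/598 nm fluorescence read after 20 min.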
Tau fluor counter: Counterscreen qHTS for Inhibitors of Tau Fibril Formation, Fluorescence Polarization. tau K18 P301L Alexa594 fluorescence, heparin fibrillization. Potency, µM (top dose mostly 57.7 µM). 280,000 tested, 0.93% active; note: nearly all actives have a fitted effect of over 55% in size
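Human tau K18 P301L (15 uM unlabeled, 0.24 uM Alexa 594-labeled) in 100 mM sodium acetate pH 7 with 20 uM heparin, 6 hr at 37 C. ThT 30 uM added, 1 hr ambient; Alexa 594 FP and total fluorescence read at 555/632 nm.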
Of the large screens only hits and unclear results are named; the others gave an inactive call; [ ] = dose if it differs, or a comment. Unless noted, calls come from the whole dose curve; as a rule, active = well fitted curve in the direction sought with a large enough effect; inconclusive = small, poorly fitted or top-dose-only effect, or another doubt; inactive = no such curve, though single readings can be large; an effect the other way counts as inactive or inconclusive.

O=C1/C(=C\c2ccco2)SC(=S)N1c1ccccc1	Tau FP inhib inconclusive, Sfp inh inconclusive, Tau ThT inhib 25µM, JMJD2E inh 20µM, Tau fluor counter inconclusive
Cc1ccc(S(=O)(=O)Nc2c(Cl)c(Cl)c(O)c3ccccc23)cc1	Sfp inh 45µM (no result: Tau FP inhib, Tau ThT inhib, JMJD2E inh, Tau fluor counter)
COCC(=O)C(C(=O)OC)[C@H](CCc1ccccc1)NC(=O)OC (some centres undefined)	none
O=C(/C=C/c1ccco1)N1CCc2ccccc21	Sfp inh inconclusive, Tau ThT inhib inconclusive
COc1ccc(CNC(=O)/C=C/c2ccco2)cc1OC	Sfp inh 45µM
Cc1c(N=Nc2c(-c3ccc([N+](=O)[O-])cc3)[nH]n(C(N)=S)c2=O)cccc1[N+](=O)[O-]	Tau FP inhib inconclusive, Tau ThT inhib 8.91µM, Tau fluor counter inconclusive
CCOc1cc(OCC)cc(C(=O)NC(=S)Nc2cccc(C(F)(F)F)c2)c1	Sfp inh 89.1µM
CCOC(=O)C1=C(C)NC(=O)NC1c1ccc([N+](=O)[O-])o1 (centres undefined)	none
Cc1ccccc1C(=O)Oc1ccc(Sc2ccc(O)cc2)cc1	Tau FP inhib 25µM, Tau ThT inhib inconclusive, Tau fluor counter 7.1µM[quencher]
Cc1ccc(N2C(=O)/C(=C\c3ccco3)SC2=S)cc1	Sfp inh 14µM
COC(=O)CSc1cc(C(=O)c2nccn2C)c2ccccc2n1	none
Cc1ccc(NC(=O)C(C)Sc2nnc(C)n2C)cc1 (centres undefined)	Sfp inh 71µM (no result: Tau FP inhib, Tau ThT inhib, JMJD2E inh, Tau fluor counter)
O=C(CCN1CCC(c2ccccc2)C1)c1ccc2c(c1)OCCO2 (centres undefined)	Tau FP inhib inconclusive, Sfp inh 50.1µM, Tau ThT inhib inconclusive, JMJD2E inh 17.8µM
Cc1cccc(NC2=C(NC(=O)c3ccccc3)C(=O)c3ccccc3C2=O)c1	Sfp inh 20µM, Tau ThT inhib inconclusive, FBPA coupling cs -41
CCCCn1c(SCc2ccc(C(=O)OC)o2)nc2cc(S(N)(=O)=O)ccc21	Sfp inh 56µM
COC(=O)Cc1c(C)c2cc3c(c(C)c2oc1=O)OCN(CCc1ccc(F)cc1)C3	none (no result: Sfp inh, JMJD2E inh, FBPA coupling cs)
COc1cc(C(=O)O)ccc1O	none
COc1ccc(-c2cnnc(N/N=C/c3ccc(O)cc3)n2)cc1	Tau ThT inhib inconclusive, Tau fluor counter inconclusive
COc1cccc(Oc2cn[nH]c2-c2ccc(O)cc2O)c1	Tau FP inhib inconclusive, Tau fluor counter inconclusive
Cc1ccc2[nH]c(O)c(N=NC(N)=S)c2c1	Tau ThT inhib inconclusive
COC(=O)C1=C(C(=O)OC)[C@@H]2N(Cc3ccccc3)c3ccccc3[C@@]23C[C@@H](C(=O)OC)N(S(=O)(=O)c2ccc(C)cc2)C3=N1	none
Cc1cc(=O)n2c(C(=O)Nc3ccc(C)c(Cl)c3)c(C(=O)Nc3ccccc3)sc2n1	none (no result: Sfp inh, JMJD2E inh, FBPA coupling cs)
Cc1cc(=O)[nH]c2c(N=Nc3ccc(O)cc3)c(N)nn12	Sfp inh inconclusive, Tau ThT inhib 8.91µM, JMJD2E inh inconclusive
COc1ncc2nc(-c3ccccc3)c(=O)n(-c3ccccc3)c2n1	none (no result: Tau FP inhib, Tau ThT inhib, JMJD2E inh, Tau fluor counter)
COc1ccc(/C=C/C(=O)N2CCCc3ccccc32)cc1	Sfp inh 79µM
O=C(/C=C/c1ccc(Br)o1)NCCCN1CCOCC1	Sfp inh 18µM, Tau ThT inhib inconclusive, JMJD2E inh inconclusive
CN(C)c1nc(Nc2ccc(F)cc2)nc(Oc2ccc(F)cc2)n1	none (no result: Tau FP inhib, Tau ThT inhib, JMJD2E inh, Tau fluor counter)
N#Cc1cccc(NC(=O)C2CCN(S(=O)(=O)c3ccc4[nH]c(=O)ccc4c3)CC2)c1	none (no result: Sfp inh, JMJD2E inh, FBPA coupling cs)
